Bioassay records as filed in PubChem.
An excerpt weighted towards active compounds, which were near 4.7% of everything screened.
HTT-AS act – activators of huntingtin-antisense promoter activity. Potency, µM (doses to about 57.5 µM), for inactives: at the top dose activity change, positive = activation, usual class: activators. actives 0.24% (n = 48,000). HEK293 HTT-AS promoter firefly luciferase reporter, 24 h; response scale: percent change from vehicle, -100% = no light; also: potency is read from the fitted curve at half-maximal effect; nearly all actives have a fitted effect of over 55% in size
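Firefly luciferase readout (Dual-Glo, 10 min RT) after 24 h, 37 °C compound exposure (final up to 57.5 uM) of HEK293 reporter cells cultured 24 h beforehand; PTC124 at 50 uM final as control inhibitor; activity scaled vehicle 0%, zero RLU -100%.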
NTMT1 inh – NTMT1 methyltransferase inhibition. NTMT1 MTase-Glo SAH luminescence, purified enzyme. Potency, µM (titrated, usually from 114 µM), for the others: at the highest dose activity change, negative = inhibition, actives largely listed as inhibitors. actives 2.5% (n = 59,000). AID 1645870;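 also: potency is read from the fitted curve at half-maximal effect; plate controls were DMSO vehicle for no effect and no enzyme for full effect; nearly all actives have a fitted effect of over 65% in size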
Target sequence (Q9BV86 whole entry, looked up): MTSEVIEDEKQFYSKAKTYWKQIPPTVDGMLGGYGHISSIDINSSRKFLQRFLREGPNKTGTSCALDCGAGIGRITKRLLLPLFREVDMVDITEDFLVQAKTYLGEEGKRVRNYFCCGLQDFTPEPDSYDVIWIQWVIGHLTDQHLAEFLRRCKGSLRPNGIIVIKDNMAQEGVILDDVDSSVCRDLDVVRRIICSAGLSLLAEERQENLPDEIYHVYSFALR
GALC G270D act – raises human GALC G270D mutant activity in cells. 145M-Twi-hGALC-G270D cells (Twitcher mouse brain line with human GALC G270D), HMU-beta-Gal fluorescence, 48 h. Potency, µM (series often up to 57.5 µM), usual class: activators. AID 1159614. P54803. actives 0.1% (n = 45,000); also: potency is read from the fitted curve at half-maximal effect; 0% is about no effect; nearly all actives have a fitted effect of over 65% in size
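Brain-derived Twitcher mouse 145M-Twi cells stably expressing human GALC-G270D or wild-type GALC, treated live, then residual GALC activity read by fluorescence of HMU-b-Gal substrate (0.1 mM final) in citrate-phosphate buffer pH 5.2 with sodium taurocholate. Signal increase indicates enhancement.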
HTT prom inh – inhibits huntingtin promoter activity; actives 0.93% (n = 48,000); HEK293 HTT promoter firefly luciferase reporter, 24 h; Potency, µM (top dose mostly 57.5 µM), for inactives: top-dose activity change, negative = inhibition, actives largely listed as inhibitors; also: potency is read from the fitted curve at half-maximal effect; nearly all actives have a fitted effect of over 50% in size
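HEK293 cells carrying firefly luciferase reporters were seeded at 2,500 per well in Opti-MEM and cultured for 24 h. They were then treated with compounds at up to 57.5 uM final for 24 h at 37 degrees C before Dual-Glo luminescence readout.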
DRV1 agonist – activates human resolvin D1 receptor GPR32. actives 2.5% (n = 48,000). O75388. CHO-K1 GPR32 beta-arrestin PathHunter luminescence, 90 min; zero percent set by DMSO-only wells. activation, % at 76.9 µM. AID 1346428;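 active = activation of at least 60% and not above a set upper limit, about 1 call in 100 departs from these limits; inconclusive = activation of 40% to 60%, or above that upper limit; inactive = activation under 40%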; also: 0% is about no effect
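Readings come from a cell-based beta-arrestin complementation format: CHO-K1 GPR32 stable cells (2,500/well) treated 90 min with compounds, then beta-Gal substrate added for 1 h before chemiluminescence imaging.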
FH mod – Identification of activators of human fumarate hydratase by quantitative high-throughput screening; Fumarate hydratase, mitochondrial (Homo sapiens), P07954; FH coupled MDH/diaphorase resazurin fluorescence, 15 min; Potency, µM (doses to about 79.9 µM), for the others: at the highest dose activity change, negative = inhibition, hits mostly inhibitors; actives 0.22% (n = 54,000); AID 1347055, 2019; also: potency is read from the fitted curve at half-maximal effect; % is scaled to controls: 0 for no effect and ±100 for the full control effect; the screen sought activators but most active calls are inhibition curves; nearly all actives have a fitted effect of over 45% in size
DYRK1A KinaseGlo – human DYRK1A kinase inhibition by ATP depletion readout | shares compounds with NTMT1 inh | recombinant DYRK1A, Kinase-Glo ATP depletion luminescence | Potency, µM (series often up to 76.9 µM), for inactives: top-dose activity change, negative = inhibition, usual class: inhibitors | actives 80% (n = 100)
Sfp qHTS opt – Sfp PPTase inhibition, chemistry optimization; shares compounds with NTMT1 inh; purified Sfp PPTase enzyme activity, qHTS; Potency, µM (top dose mostly 114 µM), inactives show at the highest dose activity change, negative = inhibition, hits mostly inhibitors; actives 78% (n = 230); AID 540350
Bsub HM489 growth – Sfp PPTase inhibitors: growth inhibition of B. subtilis HM489; shares compounds with NTMT1 inh; B. subtilis HM489 (acpS-) growth, BacTiter-Glo, 5 h; Potency, µM (top dose mostly 114 µM), for inactives: at the top dose activity change, negative = inhibition, hits mostly inhibitors; actives 50% (n = 220)
Sfp gel opt – Sfp PPTase inhibition, gel-based detection. shares compounds with NTMT1 inh. purified Sfp PPTase, gel-based product detection. Potency, µM (doses to about 250 µM), inactives show at the top dose activity change, negative = inhibition, most hits filed as inhibitors. actives 54% (n = 220). AID 540355
Sfp inh gel – inhibits B. subtilis Sfp PPTase in gel-based assay | shares compounds with NTMT1 inh | purified Sfp PPTase, gel-based product detection | Potency, µM (top dose mostly 250 µM), for inactives: top-dose activity change, negative = inhibition, most hits filed as inhibitors | actives 90% (n = 45)
Sfp SAR2 – Sfp phosphopantetheinyl transferase inhibition, SAR round 2; shares compounds with NTMT1 inh; purified Sfp enzyme, PPTase activity, qHTS; Potency, µM (doses to about 57.1 µM), inactives show top-dose activity change, negative = inhibition, usual class: inhibitors; actives 87% (n = 230)
hGST ctr – hGST A1-1 enzyme inhibition, Sfp SAR counter-screen; shares compounds with NTMT1 inh; hGST A1-1 enzyme activity counter-screen, qHTS; Potency, µM (doses to about 114 µM), inactives show at the highest dose activity change, negative = inhibition, actives largely listed as inhibitors; 55 tested, under 10 active
HSD17B4 inh – HSD17B4 (human) inhibition, HPGD counter-screen. shares compounds with NTMT1 inh. AID 743187. Potency, µM (titrated, usually from 57.1 µM), inactives show at the highest dose activity change, negative = inhibition, hits mostly inhibitors. actives 10% (n = 230). purified HSD17B4, estradiol/NAD+, NADH fluorescence
ALDH1A1 inh – inhibits human ALDH1A1, off-target for HPGD inhibitors; shares compounds with NTMT1 inh; recombinant ALDH1A1, NADH fluorescence, propionaldehyde/NAD+; Potency, µM (highest dose often 57.1 µM), without a hit: at the highest dose activity change, negative = inhibition, hits mostly inhibitors; actives 93% (n = 230); AID 743195
Target sequence (P00352 whole entry, looked up): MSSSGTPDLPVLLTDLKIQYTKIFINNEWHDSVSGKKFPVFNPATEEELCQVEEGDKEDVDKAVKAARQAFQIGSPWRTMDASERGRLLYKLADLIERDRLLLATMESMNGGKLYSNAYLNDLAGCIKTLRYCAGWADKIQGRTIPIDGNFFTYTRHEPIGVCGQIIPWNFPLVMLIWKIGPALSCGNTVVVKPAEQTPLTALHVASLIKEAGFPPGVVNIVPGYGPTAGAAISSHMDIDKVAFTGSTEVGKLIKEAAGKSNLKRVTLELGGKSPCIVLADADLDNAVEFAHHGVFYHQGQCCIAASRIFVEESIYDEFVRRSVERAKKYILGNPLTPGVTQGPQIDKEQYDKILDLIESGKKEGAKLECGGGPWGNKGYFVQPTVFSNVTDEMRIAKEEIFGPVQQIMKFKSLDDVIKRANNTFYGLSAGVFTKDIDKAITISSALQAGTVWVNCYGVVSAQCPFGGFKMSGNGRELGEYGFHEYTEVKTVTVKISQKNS
NNMT inh – human NNMT inhibition, NTMT1 counter-screen; actives 10% (n = 120); NNMT MTase-Glo luminescence, SAH detection; shares compounds with NTMT1 inh; Potency, µM (series often up to 57.1 µM), for the others: top-dose activity, negative = inhibition, actives largely listed as inhibitors
An asterisk follows results filed as active; i = inactive; ? = inconclusive; nt = not tested or not shown; ! = a repeat was not active; [ ] = another dose, or the depositor's remark. Unless noted, calls follow the shape of the dose curve; as a rule, active = well fitted curve in the direction sought with a large enough effect; inconclusive = small, poorly fitted or top-dose-only effect, or another doubt; inactive = no such curve, though single readings can be large; an effect the other way counts as inactive or inconclusive.

SMILES | HTT-AS act | NTMT1 inh | GALC G270D act | HTT prom inh | DRV1 agonist | FH mod | Sfp qHTS opt | Bsub HM489 growth | Sfp gel opt | Sfp SAR2 | HSD17B4 inh | ALDH1A1 inh | others
COc1ccccc1N1CCN(CC[C@@](C)(C(=O)C2CCCCC2)c2ccccc2)CC1 | nt | ? | nt | nt | nt | -6% | nt | nt | nt | nt | nt | nt
Cc1cc(C)nc(/N=C(\NC#N)N2CCN(c3cccc(C(F)(F)F)c3)CC2)c1 | nt | 3% | nt | nt | nt | nt | ? | 42µM* | ? | ? | -9% | 24µM*
CC(=O)N1CCN(C(=S)Nc2cc(C)ccn2)CC1 | nt | ? | nt | nt | nt | nt | 33µM* | ? | 13µM* | 6.5µM* | -9% | 12µM*
Cc1ccnc(NC(=S)N2CCN(c3cccc(N(C)C)c3)CC2)c1 | nt | -25% | nt | nt | nt | nt | 9.4µM* | 37µM* | 1.3µM* | 5.8µM* | ? | 1.7µM* | Sfp inh gel=8.5µM*;hGST ctr=?
Fc1ccc(-c2noc3ncnc(NCC4CCN(Cc5ccc(Cl)cc5)CC4)c23)cc1 | -31% | -21% | i | -28% | ? | -24% | nt | nt | nt | nt | nt | nt
Cc1ccc(Nc2nnc(Cc3ccncc3)c3ccccc23)cc1Br | nt | 1% | nt | nt | nt | nt | nt | nt | nt | nt | nt | nt
O=C(Nc1ccc(Cl)c(C(F)(F)F)c1)Nc1nnc(-c2cccnc2)s1 | nt | -18%[57.5 µM] | nt | nt | nt | nt | nt | nt | nt | nt | nt | nt
Cc1ccc(S(=O)(=O)NCC(=O)Nc2nc(-c3ccccc3)cs2)cc1 | nt | -7%[57.5 µM] | nt | nt | nt | nt | nt | nt | nt | nt | nt | nt
Cc1ccnc(NC(=S)N2CC3CN(c4ncc(C(F)(F)F)cc4Cl)CC3C2)c1 (stereo not given) | nt | ? | nt | nt | nt | nt | 0.58µM* | nt | nt | 1.3µM* | -2% | 0.38µM* | hGST ctr=-3%
Cc1ccnc(NC(=S)NCCNc2cccc(C(F)(F)F)c2)c1 | nt | ? | nt | nt | nt | nt | ? | ? | -18% | 6.5µM* | 6.1µM* | 19µM*
Cc1cc(C)nc(NC(=S)N2CCN(c3ccc(Cl)c(Cl)c3)CC2)c1 | nt | -9% | nt | nt | nt | nt | 2.1µM* | 5.9µM* | 12µM* | 0.91µM* | -29% | 8.6µM* | Sfp inh gel=3µM*;hGST ctr=?
CC(C)(C)Cn1c(N)nc2ccc(-c3[nH]c(C(C)(C)C)nc3-c3ccc(F)cc3)nc21 | -31% | 13µM* | nt | ? | nt | -4% | nt | nt | nt | nt | nt | nt | NNMT inh=14µM*
O=C(Nc1cc2cc[nH]c2cn1)c1ccccc1 | ? | 22µM*! | nt | 21% | nt | -2% | nt | nt | nt | nt | nt | nt | NNMT inh=14µM*
Cc1cc(C)nc(NC(=S)N2CCN(c3nncs3)CC2)c1 | nt | -25%[57.5 µM] | nt | nt | nt | nt | 13µM* | ? | 32µM* | 2.3µM* | 0% | 22µM*
